Shown are actives, neighbours in structure and some others; about 2.2% of the full set was active somewhere.
APP transl inh – inhibitors of APP translation via 5'UTR reporter, primary screen, APP 5'UTR luciferase, SH-SY5Y cells | hit rate 0.82% among 190,000 | SH-SY5Y APP 5'UTR-luciferase reporter, luminescence | inhibition, % at 2 µM | AID 1285, 2008;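 active means inhibition above a set limit, derived from the sample mean plus 3 SD, cut at about 45% in these data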
BaF3 parental – parental Ba/F3 cell viability inhibition, counter-screen for JAK2V617F inhibitor project, murine pro-B, CellTiter-Glo luminescence | CellTiter-Glo ATP luminescence | AID 1486, 2009 | inhibition, % at 5.6 µM | hit rate 1.1% among 220,000;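 active means inhibition above a per-campaign cutoff, the mean inhibition of all tested compounds plus 3 SD, cut at about 27% in these data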;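 further: 0% = DMSO wells and 100% = JAK Inhibitor I control wells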
IEC-6 tox – cytotoxicity in IEC-6 intestinal epithelial cells, primary screen, cytotoxicity control for KLF5 inhibitor project, cell-based, luminescence | IEC-6 cytotoxicity, luminescence viability | inhibition, % at 5 µM | hit rate 0.78% among 290,000;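 further: 0% = plate median of test compound wells and 100% = cytotoxic reference compound wells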
aSyn 5UTR inh – MLPCN primary screen, SNCA 5' untranslated region; alpha-synuclein 5'UTR reporter, inhibitor activity; inhibition, % (tested at 7.5 µM); hit rate 0.82% among 300,000; in the data active means inhibition above about 60%;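 further: H4 neuroglioblastoma cells stably carrying SNCA 5'UTR luciferase fusion; 0% = DMSO wells and 100% = positive control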
KLF5 inh – KLF5 expression inhibitors, primary screen, DLD-1 cells, luminescence; hit rate 0.23% among 290,000; DLD-1 KLF5 promoter-luciferase reporter; inhibition, % at 5 µM;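 active means inhibition above a per-plate limit of that plate's mean compound inhibition plus 3 SD, cut at about 60% in these data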;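 further: 0% = DMSO wells and 100% = LY294002 at 200 µM; higher means less KLF5 promoter-driven luciferase light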
Ba/F3 V617F tox – reduced viability of JAK2V617F-dependent Ba/F3 cells, primary screen, JAK2V617F inhibitor project, cell-based, Ba/F3 EpoR-JAK2V617F, luminescence. ATP luminescence. inhibition, % at 5.6 µM. hit rate 1.1% among 220,000. AID 1446, 2008;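 active means inhibition above the campaign mean plus 3 SD over all tested compounds, cut at about 24% in these data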;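 further: cytokine-independent growth of Ba/F3 cells driven by EpoR plus mutant JAK2; 0% = DMSO-treated cells and 100% = JAK inhibitor I control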
IEC-6 tox confirm – cytotoxic compounds in IEC-6 epithelial cells, confirmation, cytotoxicity control, cell-based, luminescence; shares compounds with IEC-6 tox; IEC-6 rat intestinal epithelial viability; inhibition, % at 5 µM; hit rate 63% among 1,900; AID 1907, 2009;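 further: 0% = vehicle and 100% = reference cytotoxic drug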
Numbers without * were called inactive. Unless noted, no stated cut-off is given here; in the data, active means inhibition above about 22%; inactive means the rest.

COc1cc2[nH]c(C(=O)Nc3ccc(F)cc3)cc2c(OC)c1OC was read as IEC-6 tox 57.1*, aSyn 5UTR inh -228.5, KLF5 inh 39.8 and IEC-6 tox confirm 26.9*.
Screening CC1CN(C(=O)CS(=O)(=O)Cc2ccc(Cl)cc2)CC(C)O1 (stereo not drawn) returned IEC-6 tox -5.3, aSyn 5UTR inh 2.9 and KLF5 inh -13.4.
`O=C(O)c1ccc(NC2=C/C(=N/S(=O)(=O)c3ccccc3)c3ccccc3C2=O)cc1` gave APP transl inh 6.4, BaF3 parental 5.3, IEC-6 tox 25.0*, KLF5 inh 4.3, Ba/F3 V617F tox -0.5 and IEC-6 tox confirm -10.2.
CCCNS(=O)(=O)c1ccc(OCC(=O)Nc2ccc3c(c2)OCO3)cc1 was read as APP transl inh -21.5, BaF3 parental 9.7, IEC-6 tox -2.7, aSyn 5UTR inh 20.6, KLF5 inh -12.8 and Ba/F3 V617F tox 3.8.
`C(=C\c1ccccc1)/CSc1nnc(-c2ccncc2)n1Cc1ccco1` gave APP transl inh -13.1, BaF3 parental 4.1, IEC-6 tox 6.7, aSyn 5UTR inh 0.0, KLF5 inh -5.9 and Ba/F3 V617F tox 3.3.
For CN(CC1CCCO1)S(=O)(=O)c1ccc(C(=O)Nc2nnc(-c3ccccc3)o2)cc1 (stereo not drawn) the results were IEC-6 tox 26.7*, aSyn 5UTR inh 47.9, KLF5 inh 50.9 and IEC-6 tox confirm 6.3.
Clc1ccc(CSc2nncn2-c2ccc3c(c2)OCCO3)cc1 was read as BaF3 parental 1.9, IEC-6 tox 32.3*, aSyn 5UTR inh 65.8*, KLF5 inh 2.3, Ba/F3 V617F tox 6.3 and IEC-6 tox confirm 30.8*.
CCN(CC)CCNc1ccc(CO)c2sc3ccccc3c(=O)c12 was read as APP transl inh 19.9, BaF3 parental 47.3*, IEC-6 tox 54.1*, aSyn 5UTR inh -35.5, KLF5 inh 13.1, Ba/F3 V617F tox 65.9* and IEC-6 tox confirm 63.6*.
Screening CCCCc1c(O)c2ccccc2n(CCCC)c1=O returned APP transl inh -12.8, BaF3 parental 4.1, IEC-6 tox 3.6, aSyn 5UTR inh 4.9, KLF5 inh -16.1 and Ba/F3 V617F tox 0.1.
Cc1[nH]n2c(=O)cc(C(C)(C)C)nc2c1-c1ccccc1 was read as APP transl inh 13.5, BaF3 parental 13.4, IEC-6 tox 33.5*, aSyn 5UTR inh 49.2, KLF5 inh 23.1, Ba/F3 V617F tox 8.8 and IEC-6 tox confirm 35.3*.
`COc1ccc(-c2nn(-c3ccccc3)cc2/C=N/O)cc1OC` gave IEC-6 tox 26.7*, aSyn 5UTR inh -4.7, KLF5 inh -54.4 and IEC-6 tox confirm 13.8.
`Cc1ccc(/C=N/NC(=O)c2c(C)nc3ccc(Br)cn23)cc1` gave IEC-6 tox 68.7*, aSyn 5UTR inh 80.5*, KLF5 inh 63.4* and IEC-6 tox confirm 44.6*.
For O=C1CN(C(=O)COc2cccc(F)c2)c2ccccc2N1 the results were APP transl inh -12.7, BaF3 parental -1.4, IEC-6 tox -6.2, aSyn 5UTR inh 4.9, KLF5 inh -8.4 and Ba/F3 V617F tox -6.0.
COc1cc2ncnc(NCc3ccc(Cl)cc3)c2cc1OC was read as APP transl inh -6.3, BaF3 parental 8.7, IEC-6 tox 29.1*, aSyn 5UTR inh -16.6, KLF5 inh -4.4, Ba/F3 V617F tox 2.1 and IEC-6 tox confirm 23.3*.
Screening C/C(=N\NC(=O)c1n[nH]c2c1CCC2)c1ccco1 returned BaF3 parental 86.2*, IEC-6 tox 78.6*, aSyn 5UTR inh 44.0, KLF5 inh 61.4, Ba/F3 V617F tox 83.4* and IEC-6 tox confirm 10.2.
Cc1ccc(C(=O)Nc2ncc(Cc3ccccc3)s2)o1 was read as APP transl inh -205.3, BaF3 parental 79.1*, IEC-6 tox 51.3*, aSyn 5UTR inh -18.3, KLF5 inh -36.4, Ba/F3 V617F tox 81.0* and IEC-6 tox confirm 39.7*.
For O=C(N/N=C/c1c[nH]c2ccccc12)c1[nH]c2ccc(Br)cc2c1-c1ccccc1 the results were APP transl inh 91.9*, BaF3 parental 68.4*, IEC-6 tox 81.9*, aSyn 5UTR inh -26.4, KLF5 inh 43.7, Ba/F3 V617F tox 76.2* and IEC-6 tox confirm 63.1*.
Screening CCCOc1ccccc1C1CC(=O)NC(C)=C1C(=O)OCC(C)C (stereo not drawn) returned APP transl inh -11.2, BaF3 parental 3.6, IEC-6 tox 2.8, aSyn 5UTR inh 15.8, KLF5 inh -15.1 and Ba/F3 V617F tox 1.8.
C/C(=N\NC(=O)c1cccc(F)c1)c1ccc(Br)s1 was read as APP transl inh -2.8, BaF3 parental 14.2, IEC-6 tox 24.1*, aSyn 5UTR inh -45.0, KLF5 inh 5.8, Ba/F3 V617F tox 6.7 and IEC-6 tox confirm 31.8*.
For c1ccc(-c2nnc(NC3=NCCC3)o2)cc1 the results were APP transl inh -122.0, BaF3 parental 7.0, IEC-6 tox -1.2, aSyn 5UTR inh -7.1, KLF5 inh -91.7 and Ba/F3 V617F tox 6.4.
Cc1cc(-c2ccc(C(C)C)c(S(=O)(=O)N3CCN(c4ccccn4)CC3)c2)on1 was read as IEC-6 tox 23.2*, aSyn 5UTR inh -46.5, KLF5 inh 14.7 and IEC-6 tox confirm 12.3.
Screening CC1CCN(C(=O)c2ccc(S(=O)(=O)NCc3ccco3)cc2)CC1 returned IEC-6 tox 4.8, aSyn 5UTR inh -18.5 and KLF5 inh -10.8.
O=S(=O)(c1cccs1)N1CCN(Cc2nc3ccccc3s2)CC1 was read as APP transl inh -5.4, BaF3 parental 5.1, IEC-6 tox 5.4, aSyn 5UTR inh -7.3, KLF5 inh -0.9 and Ba/F3 V617F tox 1.6.
`Cc1csc(NC(C)c2nc3cc(C(F)(F)F)ccc3n2CCCO)n1` (stereo not drawn) gave aSyn 5UTR inh 18.0.
COc1ccc(CCn2c(N3CCN(C)CC3)nc3c2c(=O)[nH]c(=O)n3C)cc1 was read as APP transl inh 3.4, BaF3 parental 5.2, IEC-6 tox 3.4, aSyn 5UTR inh -3.9, KLF5 inh -36.6 and Ba/F3 V617F tox -0.6.
For O=C(NCC(=O)N1CCOCC1)c1ccc(Br)o1 the results were aSyn 5UTR inh 7.3.
`CCOc1ccccc1C(=O)NC1CCN(CC(=O)Nc2cc(OC)ccc2OC)CC1` gave IEC-6 tox -3.5, aSyn 5UTR inh -5.3 and KLF5 inh -17.7.
Cc1c(C)c2c(OCC(=O)N[C@@H](Cc3ccccc3)C(=O)O)cc3c(c2oc1=O)CCC(C)(C)O3 was read as IEC-6 tox -7.8, aSyn 5UTR inh 10.4 and KLF5 inh -12.3.
`O=C(O)CCCC(=O)Nc1ccc(C(=O)NCc2cccnc2)cc1` gave APP transl inh -29.2, BaF3 parental 3.7, IEC-6 tox -2.5, aSyn 5UTR inh 14.2, KLF5 inh -15.9 and Ba/F3 V617F tox -0.9.
